# About 83,000 compounds went through this panel and 20% of them were active in at least one assay; those are over-represented in the sample as a whole.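 The endpoint reported here, percent growth, reads 100 for growth as untreated, 0 for no net growth and -100 for all cells dead.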 Activity calls are given as the source filed them. Rule for the calls: active = growth percent below 10; inactive = the rest.
# System: SF-295 CNS
# Test: NCI-60 one-dose screen, 48 h (100 = growth as untreated, 0 = no growth, -100 = all killed)
# Conditions: 10 µM
row,SMILES,growth
1,COc1ccc(-c2csc(NC(=O)CSc3nc(C)c(-c4ccccc4)n3Nc3ccccc3)n2)cc1,-9.42% (active)
2,Cc1cccc(C)c1NC(=O)c1sc2nc3c(cc2c1N)C(=O)CCC3,49.9% (inactive)
3,CC(=O)CSC(C)=O,91.8% (inactive)
4,S=C1SCC(c2ccccc2)S1 (centres undefined),117% (inactive)
5,CC(=O)N(C)c1ccc(Nc2ccc(Nc3ccc(N(C)C(C)=O)cc3)c3c2C(=O)c2ccccc2C3=O)cc1,81.2% (inactive)
6,COc1ccc(CN2CCC(N3CCCC3=O)c3cc(Cl)ccc32)cc1 (centres undefined),124% (inactive)
7,CN(C)c1ccc(Cc2ccc(N(C)C)cc2Cl)c(Cl)c1,116% (inactive)
8,Clc1cc2c(c(CSc3nc4ccccc4n4cccc34)c1)OCOC2,79.5% (inactive)
9,CC(=O)n1c(-c2ccc(Cl)c(Cl)c2)cn(-c2ccc(Cl)cc2)c1=O,1.9% (active)
10,C#Cc1ccc(-n2c(/C=C/c3ccc4ccccc4n3)nc3ncccc3c2=O)cc1,-58.3% (active)
11,CSc1nn(-c2ccccc2)c2ncnc(Oc3ccccc3)c12,101% (inactive)
12,COc1ccc(-c2nc(-c3nc4cc(Cl)c(F)cc4[nH]3)c3ccccn23)cc1,45.1% (inactive)
13,C/C(=N\Nc1nc2ccccc2s1)c1ccncn1,39.3% (inactive)
14,Nc1cc2c(cc1Cl)-c1ccc([N+](=O)[O-])cc1/C2=N\O,74.8% (inactive)
15,CN(C)CCN1C(=O)c2cccc3cc(N)cc(c23)C1=O,21.1% (inactive)
16,CCCCCCNC(=O)Oc1ccc(/C(=C(/CC)Cc2ccccc2)c2ccc(OCCN3CCCCC3)cc2)cc1,114% (inactive)
17,Nc1nc(N)c(NC(=O)CNc2ccc(C(=O)O)cc2)c(N)n1,99.2% (inactive)
18,COc1ccc(-c2nn(-c3cccc(NC(=O)c4cc(C(F)(F)F)cc(C(F)(F)F)c4)c3)cc2-c2ccncc2)cc1Cl,53.9% (inactive)
19,O=C1/C(=C\c2ccccc2)CN(C(=O)c2ccccc2)C/C1=C\c1ccccc1,15.7% (inactive)
20,COc1ccc(/C=C2/CN(C(=O)c3ccc(C)cc3)C/C(=C\c3ccc(OC)cc3)C2=O)cc1,85.2% (inactive)

row,SMILES,growth
1,COc1ccc(S(=O)(=O)NCCCNc2nccc(-c3c(-c4ccc(F)cc4)nc4sccn34)n2)cc1,45.7% (inactive)
2,COc1ccc(-c2cc(-c3ccc(N(C)C)cc3)c(C#N)c(N3CCCC3)n2)cc1,93.8% (inactive)
3,CCOC(=O)N/N=C\C(C)=N\NC(=O)OCC,90.9% (inactive)
4,CN(C)Cc1cn(-c2ncc(-c3ccc(C(F)(F)F)cc3)c(NC3CCCCCC3)n2)nn1,94.3% (inactive)
5,CC(C)=NNc1ncnc2c1ncn2C1OC(CO)C(O)C1O (centres undefined),8.82% (active)
6,O=C(Nc1cccc(-n2cc(-c3ccncc3)c(-c3ccc(O)c(Cl)c3)n2)c1)c1cc(C(F)(F)F)cc(C(F)(F)F)c1,24.9% (inactive)
7,CCCC(F)C(=O)O (centres undefined),83.5% (inactive)
8,Nc1nc(Nc2ccccc2)n[nH]1,98.1% (inactive)
9,COc1ccc(-n2c(SCc3cc(OC)c(OC)c(OC)c3)nc3ccc(C)cc3c2=O)cc1,51.4% (inactive)
10,O=C(Nc1ccc(CN2CCc3nc4cc(O)c(O)cc4cc32)cc1)c1ccc(Cl)c(Cl)c1,101% (inactive)
11,CCOCCOCCOCCOCCOCCOCCOCCOCCOCCO (tested in a mixture with another compound),-29.2% (active)
12,CCCCCCc1cc(N=Nc2ccc(S(=O)(=O)Nc3cc(C)nc(C)n3)cc2)c(O)cc1O,98.7% (inactive)
13,CCN1CCN(c2nc3ccccc3c3c(=O)c4ccccc4sc23)CC1,24.6% (inactive)
14,COc1ccc(-c2nn(-c3cccc(NC(=O)Nc4ccccc4)c3)cc2-c2ccncc2)cc1Cl,-7.17% (active)
15,C#Cc1ccc(-n2c(/C=C/c3ccc4ccccc4c3)nc3ncccc3c2=O)cc1,19.6% (inactive)
16,Cc1ccc(S(=O)(=O)Oc2ccc3c4c(c(=O)oc3c2)CCCCC4)cc1,48.7% (inactive)
17,N=C(N)c1ccc(-c2ccc(-c3cccs3)s2)cc1,16.4% (inactive)
18,COc1cc(-c2cc(/C=C/C(=O)c3ccc(N)cc3)[nH]n2)cc(OC)c1OC,22.9% (inactive)
19,CCOC(=O)C(NC(=O)C(Cl)Cl)C(O)c1ccccc1 (centres undefined),76.1% (inactive)

# Source: PubChem BioAssay (NCI)
